Experimental data from PubChem BioAssay (NCATS).
Records with an inconclusive call do not appear. Active and inactive are the calls of the source. The call rests on the fitted dose curve.

Target: Retinoic acid receptor RXR-alpha (Homo sapiens) (UniProt P19793)
Assay: qHTS assay for small molecule agonists of retinoid X receptor alpha signaling (AID 588544)
Settings: HEK293T RXRa-UAS-bla, beta-lactamase reporter, 18 h; series mostly up to 76.7 µM
Description: NIH Chemical Genomics Center [NCGC] U.S. Environmental Protection Agency [EPA] National Institutes of Environmental Health Sciences [NIEHS] National Toxicology Program [NTP] NCGC Assay Overview The Retinoid X receptor (RXR), a nuclear hormone receptor is expressed in liver, spleen, placenta, epidermis, central nervous system. These receptors are able to form homo and heterodimers with other nuclear receptors and due to this heterodimerizing ability, RXR functions as master regulators producing diverse physiological effects. Three subtypes of RXR exist; alpha, beta and gamma. Retinoid X receptor alpha (RXR-alpha) has potential roles in metabolic signaling pathways, skin alopecia, dermal cysts, cardiac development, insulin sensitization etc. Therefore screening environmental chemicals on RXR-alpha signaling can be used for the studies focused on such therapeutic applications.
NCGC Assay Protocol Summary Using a beta-lactamase reporter-gene under control of Retinoid X receptor--alpha (RXR-alpha) response element, a cell-based assay [GeneBLAzer (RXR-alpha -UAS-bla assay developed by Invitrogen] was used to measure RXR-alpha ligands signaling. GeneBLAzer RXR-alpha -UAS-bla HEK293T cells were used with assay medium containing 2% charcoal-stripped FBS. The assay was performed in clear bottom black Greiner 1536-well plates. 9-cis-retinoic acid was used in the screen as the positive control. Library compounds were measured for their ability to stimulate the reporter gene activity. Compounds were screened in a titration series in 1536-well format. The fluorescence intensity (405 nm excitation, 460/530 nm emission) was measured using an EnVision plate reader. Data was normalized relative to 9-cis-retinoic acid control (500 nM, 100%), and DMSO only wells (basal, 0%). Concentration-response titration points for each compound were fitted to the Hill equation yielding concentrations of half-maximal stimulation (EC50) and maximal response (efficacy) values. qHTS protocol for RXR-alpha beta-lactamase assay in agonist mode [Step] [Parameter] [Value] [Description] 1. Reagent; 6 uL; 2500 cells/well 2. Incubation; 37 C for 4 hrs 3. Compounds; 23 nL; 0.59 nM to 92 uM 4. Controls (9-cis-retinoic acid); 23 nL, - One column with dose response, start 38 uM, 1:3 dilutions in duplicates - Final concentrations of 500 nM and 50 nM in two columns 5. Incubation; 37 C for 18 hrs 6. Detection reagent; 1 uL of CCF4-dye 7. Incubation; RT for 2 hrs 8. Detection; Fluorescence; Envision plate reader

Retinoic acid receptor RXR-alpha (Homo sapiens), sequence (P19793 whole entry, looked up): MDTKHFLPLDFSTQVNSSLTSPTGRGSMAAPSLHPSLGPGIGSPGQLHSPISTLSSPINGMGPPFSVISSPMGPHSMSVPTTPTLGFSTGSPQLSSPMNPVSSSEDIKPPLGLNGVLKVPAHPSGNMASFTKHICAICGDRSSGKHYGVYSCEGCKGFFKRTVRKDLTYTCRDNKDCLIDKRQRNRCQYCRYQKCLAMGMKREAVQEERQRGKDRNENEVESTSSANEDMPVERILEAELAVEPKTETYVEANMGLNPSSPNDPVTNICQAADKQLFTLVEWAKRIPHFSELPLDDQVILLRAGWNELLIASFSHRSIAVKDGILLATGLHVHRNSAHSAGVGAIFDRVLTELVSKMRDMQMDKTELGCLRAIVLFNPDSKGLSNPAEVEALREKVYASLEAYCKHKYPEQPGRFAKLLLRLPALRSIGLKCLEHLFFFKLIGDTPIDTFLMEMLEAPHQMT

Structure (SMILES)	outcome
ClC(Cl)Cl	inactive
COC(=O)c1ccccc1O	inactive
C[C@H](CCC(=O)O)[C@H]1CC[C@H]2[C@@H]3[C@H](O)C[C@@H]4C[C@H](O)CC[C@]4(C)[C@H]3C[C@H](O)[C@]12C	inactive
CC(C)(C)CC(C)(C)c1ccc(OCCO)cc1	inactive
CO/N=C(/C(=O)N[C@@H]1C(=O)N2C(C(=O)O)=C(COC(N)=O)CS[C@H]12)c1ccco1	inactive
CC1=CC(=O)NS(=O)(=O)O1	inactive
Cc1ncc[nH]1	inactive
C[Si](C)(C)O[Si](C)(C)C	inactive
CCCCCCCCCCCCCCCCCC(=O)OC[C@@H](O)[C@H]1OC[C@H](O)[C@H]1O	inactive
OC[C@H]1O[C@@H]2O[C@H]3[C@H](O)[C@@H](O)[C@@H](O[C@H]4[C@H](O)[C@@H](O)[C@@H](O[C@H]5[C@H](O)[C@@H](O)[C@@H](O[C@H]6[C@H](O)[C@@H](O)[C@@H](O[C@H]7[C@H](O)[C@@H](O)[C@@H](O[C@H]1[C@H](O)[C@H]2O)O[C@@H]7CO)O[C@@H]6CO)O[C@@H]5CO)O[C@@H]4CO)O[C@@H]3CO	inactive
OB(O)O	inactive
OC[C@H]1O[C@@](CO)(O[C@H]2O[C@H](CO)[C@@H](O)[C@H](O)[C@H]2O)[C@@H](O)[C@@H]1O	inactive
O.O.O.O.O.O.O.O=S(=O)([O-])[O-].[Co+2]	inactive
CC(C)[C@@H]1CC[C@@H](C)C[C@H]1O	inactive
Nc1nccs1	inactive
CO	inactive
Oc1cccc(O)c1O	inactive
Nc1ccc(N=Nc2ccccc2)c(N)n1	inactive
C=CC(C)(O)CC/C=C(\C)CCC=C(C)C (stereo not given)	inactive
CCCCO	inactive

Structure (SMILES)	outcome
NCCN	inactive
CCOC(C)OCC	inactive
Cc1ccc(S(=O)(=O)O)cc1C	inactive
CN(CCO)CC(O)Cn1cnc2c1c(=O)n(C)c(=O)n2C (stereo not given) (tested in a mixture with another compound)	inactive
c1ccc2ccccc2c1	inactive
CC1=CCC2CC1C2(C)C (stereo not given)	inactive
C=C(C)C1CC=C(C)CC1 (stereo not given)	inactive
OCc1ccccc1	inactive
NCCO/C=C/[C@H](N)C(=O)O	inactive
OCC(O)CO	inactive
CO[C@@H]1[C@H](OC(=O)/C=C/C=C/C=C/C=C/C(=O)O)CC[C@]2(CO2)[C@H]1[C@@]1(C)O[C@@H]1CC=C(C)C	inactive
OCl	inactive
CCCCC	inactive
O=P(O)(O)O	inactive
CCCCC(CC)COS(=O)(=O)O (stereo not given)	inactive
NC(N)=O	inactive
CC(C)O	inactive
[O-][N+](=Nc1ccccc1)c1ccccc1	inactive
C/C=C/C=C/C(=O)O	inactive
N[C@@H](Cc1cc(I)c(Oc2ccc(O)c(I)c2)c(I)c1)C(=O)O	inactive
